Each sequence was assayed against OSR1 (assay: pooled miR-30 sensor sort-seq; sequence = guide strand). Conditions: shRNA.
AATATATCTGTGGTCTCGCAGG was tested, and the sensor-assay potency score (higher = more potent) was -1.37. Sequence TATATCTGTGGTCTCGCAGGTG has a sensor-assay potency score (higher = more potent) of 0.107. TTGTAGGACTTGGTGAAGTGGC showed a sensor-assay potency score (higher = more potent) of -0.656.

These sequences were tested against OTOL1 in the same assay as above. Conditions: shRNA.
With TGAACTGCTTCTTATTCTGGGC the sensor-assay potency score (higher = more potent) was -0.752. TTCTCTGGACTTGAACTGCTTC was tested, and the sensor-assay potency score (higher = more potent) was -0.336. TTGCTATTGTGTTCATACCAGC gave a sensor-assay potency score (higher = more potent) of -1.39. Work on TTGAACTGCTTCTTATTCTGGG yielded a sensor-assay potency score (higher = more potent) of 0.431. TTTGGTAATTGGTTCTGCCATT showed a sensor-assay potency score (higher = more potent) of -0.925. For TTGTCCTTTCACTCCTCCCAAA, the sensor-assay potency score (higher = more potent) was -1.46. TTTCTCTGGACTTGAACTGCTT was tested, and the sensor-assay potency score (higher = more potent) was -0.0808. Sequence TAGAGCAGTTAAACTTCCCAGT has a sensor-assay potency score (higher = more potent) of -0.7. TTGGTCATTATAGAGAATCTTT gave a sensor-assay potency score (higher = more potent) of -0.546. TAGGAAAAAACATATGTCCCAG showed a sensor-assay potency score (higher = more potent) of -0.389. TCTTTTGACACCTCAAGCCAGA was tested, and the sensor-assay potency score (higher = more potent) was -0.531. With TTCCATTCCACTGTCTCCTTTG the sensor-assay potency score (higher = more potent) was -0.205.

The sequences below were run against OTOP1 in the same assay as above. Conditions: shRNA.
In the case of AAAACTGTTGTTATGTTCCCAA, the sensor-assay potency score (higher = more potent) is reported as -0.801. TCGTCTATCCTGTAAATCCGGA showed a sensor-assay potency score (higher = more potent) of -0.834. TGATACTCTATGTTGAAGGGGT gave a sensor-assay potency score (higher = more potent) of 0.574. AAGCACAGCAGGTCGCTCTTGC showed a sensor-assay potency score (higher = more potent) of 0.0599. Work on TAGAACATGATGAGTGCCGACT yielded a sensor-assay potency score (higher = more potent) of -0.938. Work on TTGAGTTGGTGCTTTGACTCAT yielded a sensor-assay potency score (higher = more potent) of 0.454. TTGCAGAGGAACAAGAAGGCTG was tested, and the sensor-assay potency score (higher = more potent) was -0.195. TTGAACTGCATCTTCTGGTGCT gave a sensor-assay potency score (higher = more potent) of 0.911. Work on TTGGTGCTTTGACTCATTGAGG yielded a sensor-assay potency score (higher = more potent) of -1.32. With TTCCTCAGGACTTTTCTCTTGG the sensor-assay potency score (higher = more potent) was 0.566. With AAACAATGTGATACTACCGCGC the sensor-assay potency score (higher = more potent) was -0.348. Work on TTGCAGACTGTGACCACCCGAA yielded a sensor-assay potency score (higher = more potent) of 0.116.

The sequences below were run against OTOP2 in the same assay as above. Conditions: shRNA.
For TAGATGACCAGGGCCTGCCTGG, the sensor-assay potency score (higher = more potent) was -1.42. Work on TTGCCAGCAGCATCATCGCAGT yielded a sensor-assay potency score (higher = more potent) of -1.22. TTGGTGCACAGATTCATCCACC showed a sensor-assay potency score (higher = more potent) of -1.03. With TCCACCTCCACTGTGTTGCTGA the sensor-assay potency score (higher = more potent) was -0.748. In the case of TTGAACCTCGTAGATGATGAAG, the sensor-assay potency score (higher = more potent) is reported as -1.6. In the case of TAGAAGAGGATCCAGAGCGTTG, the sensor-assay potency score (higher = more potent) is reported as -1.26. For TAGAAATCCACCTCCACTGTGT, the sensor-assay potency score (higher = more potent) was 0.657. TTGGTGGTGAGTGTGAACATGA gave a sensor-assay potency score (higher = more potent) of -0.459. With TCGATGATAAACATGTTCTGGA the sensor-assay potency score (higher = more potent) was 0.252. Sequence TTCCACATGACATACAGCATGG has a sensor-assay potency score (higher = more potent) of -1.01. For AAGCAGACAATGTTGAAGCTGT, the sensor-assay potency score (higher = more potent) was 0.428. For ATCCACAGAATGACATTGCAGA, the sensor-assay potency score (higher = more potent) was -0.488.
Further: reference of the scale not given here.
